From the supplement of paper PMC12819154, “High-throughput peptide-centric local stability assay extends protein–ligand identification to membrane proteins, tissues and bacteria” (Nature Structural & Molecular Biology, 2025)

Legend:
UniProt P0AEX5 = molecular target: T1, UniProt P0AEX5; assay: log2 fold change of tryptic peptide abundance, ligand vs vehicle (limited proteolysis) (log2 ratio); higher = more trypsin-susceptible (destabilized); settings: peptide sequence: EAVMDSVVR; peptide start residue: 177; ligand concentration: 5 mM; sample: E. coli desalted lysate; replicate design: treated before aliquoting
T1 sequence (whole entry): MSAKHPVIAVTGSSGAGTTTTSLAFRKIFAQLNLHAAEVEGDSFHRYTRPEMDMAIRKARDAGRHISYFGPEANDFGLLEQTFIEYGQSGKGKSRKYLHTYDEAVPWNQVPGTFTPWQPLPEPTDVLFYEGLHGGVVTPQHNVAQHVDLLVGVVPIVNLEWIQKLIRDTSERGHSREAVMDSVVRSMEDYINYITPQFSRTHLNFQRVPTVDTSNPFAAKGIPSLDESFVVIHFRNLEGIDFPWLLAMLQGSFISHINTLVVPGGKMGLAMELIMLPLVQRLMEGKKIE
Method: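 HT-PELSA: desalted E. coli K-12 BW25113 lysate (with 12 mM MgCl2) incubated with 5 mM ATP (pH 7) or water for 30 min at 25 C, then a 4 min trypsin pulse at 22 C. Peptides were quantified by DIA-MS (4 replicates). Value is the peptide log2 fold change (treated/control); negative = stabilized. Scale: negative = ligand-stabilized region.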

UniProt O54950 = assay: log2 fold change of pooled soluble protein (PISA), ligand vs vehicle (log2 ratio); higher = more thermally stabilized; settings: ligand concentration: 20 uM; assay format: PISA pool 52.9/55.5/58.6 C
UniProt P31938 = assay: as above; settings: ligand concentration: 20 uM; assay format: PISA pool 52.9/55.5/58.6 C
UniProt P41241 = assay: as above; settings: ligand concentration: 20 uM; assay format: PISA pool 52.9/55.5/58.6 C
UniProt Q3UHJ0 = assay: as above; settings: ligand concentration: 20 uM; assay format: PISA pool 52.9/55.5/58.6 C
UniProt Q5F2E8 = molecular target: T2, UniProt Q5F2E8; assay: as above; settings: ligand concentration: 20 uM; assay format: PISA pool 52.9/55.5/58.6 C
T2 sequence (whole entry): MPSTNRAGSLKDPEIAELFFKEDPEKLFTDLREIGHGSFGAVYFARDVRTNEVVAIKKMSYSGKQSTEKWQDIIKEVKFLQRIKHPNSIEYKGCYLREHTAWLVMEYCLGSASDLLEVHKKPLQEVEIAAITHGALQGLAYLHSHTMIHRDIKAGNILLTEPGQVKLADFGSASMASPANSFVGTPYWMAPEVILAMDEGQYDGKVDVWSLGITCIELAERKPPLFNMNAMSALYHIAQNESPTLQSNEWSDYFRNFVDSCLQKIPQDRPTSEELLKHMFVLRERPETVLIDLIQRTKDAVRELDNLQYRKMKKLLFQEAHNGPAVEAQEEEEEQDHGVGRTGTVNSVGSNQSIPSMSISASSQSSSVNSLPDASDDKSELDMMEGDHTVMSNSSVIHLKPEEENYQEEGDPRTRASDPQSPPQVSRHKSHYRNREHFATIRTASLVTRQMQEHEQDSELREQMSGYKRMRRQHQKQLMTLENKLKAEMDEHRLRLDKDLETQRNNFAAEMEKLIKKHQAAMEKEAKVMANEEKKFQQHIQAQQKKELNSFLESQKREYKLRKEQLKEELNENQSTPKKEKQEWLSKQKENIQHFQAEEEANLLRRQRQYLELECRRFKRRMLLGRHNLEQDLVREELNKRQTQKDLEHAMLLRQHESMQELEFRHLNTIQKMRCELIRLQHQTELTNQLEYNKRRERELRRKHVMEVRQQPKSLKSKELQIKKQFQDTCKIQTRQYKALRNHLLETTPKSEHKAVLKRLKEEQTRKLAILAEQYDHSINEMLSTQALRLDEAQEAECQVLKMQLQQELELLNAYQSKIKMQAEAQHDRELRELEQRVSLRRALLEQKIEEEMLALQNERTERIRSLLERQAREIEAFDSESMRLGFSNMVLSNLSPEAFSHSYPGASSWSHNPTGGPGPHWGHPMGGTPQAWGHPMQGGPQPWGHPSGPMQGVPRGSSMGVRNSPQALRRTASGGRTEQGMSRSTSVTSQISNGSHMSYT

UniProt Q63932 = assay: as above; settings: ligand concentration: 20 uM; assay format: PISA pool 52.9/55.5/58.6 C
UniProt Q64464 = molecular target: T3, UniProt Q64464; assay: as above; settings: ligand concentration: 20 uM; assay format: PISA pool 52.9/55.5/58.6 C
T3 sequence (whole entry): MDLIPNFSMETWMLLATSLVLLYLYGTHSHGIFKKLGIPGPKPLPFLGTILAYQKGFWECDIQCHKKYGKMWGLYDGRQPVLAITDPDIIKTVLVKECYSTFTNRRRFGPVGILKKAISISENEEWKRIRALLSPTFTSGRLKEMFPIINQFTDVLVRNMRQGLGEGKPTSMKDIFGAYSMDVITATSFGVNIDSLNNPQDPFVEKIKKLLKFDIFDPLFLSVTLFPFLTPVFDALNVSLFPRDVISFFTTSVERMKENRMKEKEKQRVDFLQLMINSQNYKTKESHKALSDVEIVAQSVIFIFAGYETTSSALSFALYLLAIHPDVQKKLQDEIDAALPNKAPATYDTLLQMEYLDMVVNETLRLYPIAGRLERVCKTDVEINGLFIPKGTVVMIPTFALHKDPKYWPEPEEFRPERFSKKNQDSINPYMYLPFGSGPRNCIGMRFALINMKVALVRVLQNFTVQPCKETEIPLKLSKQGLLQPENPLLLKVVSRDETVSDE

UniProt Q6PIU9 = molecular target: T4, UniProt Q6PIU9; assay: as above; settings: ligand concentration: 20 uM; assay format: PISA pool 52.9/55.5/58.6 C
T4 sequence (whole entry): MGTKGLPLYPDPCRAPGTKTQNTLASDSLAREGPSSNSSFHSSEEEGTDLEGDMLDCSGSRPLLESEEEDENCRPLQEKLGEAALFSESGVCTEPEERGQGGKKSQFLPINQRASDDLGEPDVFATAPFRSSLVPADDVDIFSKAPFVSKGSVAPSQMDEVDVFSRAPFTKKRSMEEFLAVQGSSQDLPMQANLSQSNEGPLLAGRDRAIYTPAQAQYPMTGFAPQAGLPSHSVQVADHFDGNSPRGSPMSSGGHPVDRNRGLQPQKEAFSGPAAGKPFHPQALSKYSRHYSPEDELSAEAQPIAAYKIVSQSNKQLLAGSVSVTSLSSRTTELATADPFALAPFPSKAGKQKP

UniProt Q8BRK8 = assay: as above; settings: ligand concentration: 20 uM; assay format: PISA pool 52.9/55.5/58.6 C
UniProt Q8BTW9 = assay: as above; settings: ligand concentration: 20 uM; assay format: PISA pool 52.9/55.5/58.6 C
UniProt Q8BYY4 = molecular target: T5, UniProt Q8BYY4; assay: as above; settings: ligand concentration: 20 uM; assay format: PISA pool 52.9/55.5/58.6 C
T5 sequence (whole entry): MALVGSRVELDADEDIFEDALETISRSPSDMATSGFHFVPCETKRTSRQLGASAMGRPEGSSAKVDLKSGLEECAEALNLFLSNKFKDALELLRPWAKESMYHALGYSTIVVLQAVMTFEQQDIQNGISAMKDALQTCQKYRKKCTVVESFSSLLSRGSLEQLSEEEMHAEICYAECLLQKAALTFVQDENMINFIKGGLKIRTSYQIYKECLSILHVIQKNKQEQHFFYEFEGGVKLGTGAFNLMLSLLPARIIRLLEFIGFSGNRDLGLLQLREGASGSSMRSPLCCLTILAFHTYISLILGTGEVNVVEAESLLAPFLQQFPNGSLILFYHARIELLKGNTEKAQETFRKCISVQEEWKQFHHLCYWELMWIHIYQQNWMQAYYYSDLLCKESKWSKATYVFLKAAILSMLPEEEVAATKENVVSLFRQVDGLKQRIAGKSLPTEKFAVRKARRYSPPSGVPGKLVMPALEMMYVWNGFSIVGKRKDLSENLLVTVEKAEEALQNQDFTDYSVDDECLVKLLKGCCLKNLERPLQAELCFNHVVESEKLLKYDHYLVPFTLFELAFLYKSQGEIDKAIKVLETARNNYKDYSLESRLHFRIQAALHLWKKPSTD

UniProt Q9EQ20 = assay: as above; settings: ligand concentration: 20 uM; assay format: PISA pool 52.9/55.5/58.6 C
UniProt Q9JI10 = molecular target: T6, UniProt Q9JI10; assay: as above; settings: ligand concentration: 20 uM; assay format: PISA pool 52.9/55.5/58.6 C
T6 sequence (whole entry): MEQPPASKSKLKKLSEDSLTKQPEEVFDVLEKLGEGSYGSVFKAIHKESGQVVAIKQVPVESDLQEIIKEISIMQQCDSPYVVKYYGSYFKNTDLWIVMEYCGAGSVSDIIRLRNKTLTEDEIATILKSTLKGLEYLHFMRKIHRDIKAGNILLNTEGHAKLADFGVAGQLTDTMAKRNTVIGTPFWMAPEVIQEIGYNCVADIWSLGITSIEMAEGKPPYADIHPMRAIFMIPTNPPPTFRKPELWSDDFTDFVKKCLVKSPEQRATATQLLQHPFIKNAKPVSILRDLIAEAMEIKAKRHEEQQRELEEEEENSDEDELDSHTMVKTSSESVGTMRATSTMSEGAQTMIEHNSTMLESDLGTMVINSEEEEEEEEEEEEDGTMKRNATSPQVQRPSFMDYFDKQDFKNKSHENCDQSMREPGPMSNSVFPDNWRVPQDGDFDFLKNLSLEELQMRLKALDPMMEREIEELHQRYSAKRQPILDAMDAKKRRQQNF

UniProt Q9R092 = molecular target: T7, UniProt Q9R092; assay: as above; settings: ligand concentration: 20 uM; assay format: PISA pool 52.9/55.5/58.6 C
T7 sequence (whole entry): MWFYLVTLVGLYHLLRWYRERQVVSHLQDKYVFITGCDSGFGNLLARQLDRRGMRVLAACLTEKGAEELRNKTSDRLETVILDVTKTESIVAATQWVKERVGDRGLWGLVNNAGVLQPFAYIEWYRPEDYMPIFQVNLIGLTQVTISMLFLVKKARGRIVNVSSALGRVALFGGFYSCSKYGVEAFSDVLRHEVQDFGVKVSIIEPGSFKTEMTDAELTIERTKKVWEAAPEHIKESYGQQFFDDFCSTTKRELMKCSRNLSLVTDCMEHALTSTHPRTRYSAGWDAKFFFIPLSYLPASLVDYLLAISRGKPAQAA

UniProt Q9R257 = molecular target: T8, UniProt Q9R257; assay: as above; settings: ligand concentration: 20 uM; assay format: PISA pool 52.9/55.5/58.6 C
T8 sequence (whole entry): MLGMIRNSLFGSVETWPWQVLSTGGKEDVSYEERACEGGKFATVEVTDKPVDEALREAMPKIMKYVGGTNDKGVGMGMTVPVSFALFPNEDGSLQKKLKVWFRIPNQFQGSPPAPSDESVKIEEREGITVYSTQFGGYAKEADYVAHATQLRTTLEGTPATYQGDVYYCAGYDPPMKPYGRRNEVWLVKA
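For log2 fold change of tryptic peptide abundance, ligand vs vehicle (limited proteolysis) in this document: lysate desalted by size exclusion to strip endogenous ATP, peptide intensities built from DIA-NN precursor signals, and peptides missing any value discarded before comparison.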

Chain of UniProt Q9EQ20 (Q9EQ20 whole entry): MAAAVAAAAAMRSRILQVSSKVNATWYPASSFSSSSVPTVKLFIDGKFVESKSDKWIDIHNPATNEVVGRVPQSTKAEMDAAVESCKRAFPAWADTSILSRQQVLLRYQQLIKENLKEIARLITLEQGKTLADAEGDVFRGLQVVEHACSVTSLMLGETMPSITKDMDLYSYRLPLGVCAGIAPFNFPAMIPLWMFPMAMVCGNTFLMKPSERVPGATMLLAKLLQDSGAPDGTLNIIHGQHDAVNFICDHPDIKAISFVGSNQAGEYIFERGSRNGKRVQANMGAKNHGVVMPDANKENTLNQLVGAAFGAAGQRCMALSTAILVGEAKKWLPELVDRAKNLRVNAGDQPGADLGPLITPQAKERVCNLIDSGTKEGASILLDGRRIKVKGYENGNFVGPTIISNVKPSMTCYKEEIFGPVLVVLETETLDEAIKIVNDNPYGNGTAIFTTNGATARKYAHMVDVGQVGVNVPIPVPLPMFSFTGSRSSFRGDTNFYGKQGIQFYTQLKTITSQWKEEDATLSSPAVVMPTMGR
Chain of UniProt Q63932 (Q63932 whole entry): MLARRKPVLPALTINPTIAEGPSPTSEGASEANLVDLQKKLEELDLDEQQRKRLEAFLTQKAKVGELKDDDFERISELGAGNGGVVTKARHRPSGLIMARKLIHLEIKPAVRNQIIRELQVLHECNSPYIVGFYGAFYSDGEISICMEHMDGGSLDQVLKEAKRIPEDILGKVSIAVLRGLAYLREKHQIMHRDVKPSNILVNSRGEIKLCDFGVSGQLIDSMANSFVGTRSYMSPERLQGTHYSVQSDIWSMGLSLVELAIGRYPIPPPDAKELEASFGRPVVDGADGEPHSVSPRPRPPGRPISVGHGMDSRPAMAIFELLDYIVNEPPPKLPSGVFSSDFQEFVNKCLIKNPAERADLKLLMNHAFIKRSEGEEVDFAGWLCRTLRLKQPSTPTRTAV
Chain of UniProt Q3UHJ0 (Q3UHJ0 whole entry, looked up): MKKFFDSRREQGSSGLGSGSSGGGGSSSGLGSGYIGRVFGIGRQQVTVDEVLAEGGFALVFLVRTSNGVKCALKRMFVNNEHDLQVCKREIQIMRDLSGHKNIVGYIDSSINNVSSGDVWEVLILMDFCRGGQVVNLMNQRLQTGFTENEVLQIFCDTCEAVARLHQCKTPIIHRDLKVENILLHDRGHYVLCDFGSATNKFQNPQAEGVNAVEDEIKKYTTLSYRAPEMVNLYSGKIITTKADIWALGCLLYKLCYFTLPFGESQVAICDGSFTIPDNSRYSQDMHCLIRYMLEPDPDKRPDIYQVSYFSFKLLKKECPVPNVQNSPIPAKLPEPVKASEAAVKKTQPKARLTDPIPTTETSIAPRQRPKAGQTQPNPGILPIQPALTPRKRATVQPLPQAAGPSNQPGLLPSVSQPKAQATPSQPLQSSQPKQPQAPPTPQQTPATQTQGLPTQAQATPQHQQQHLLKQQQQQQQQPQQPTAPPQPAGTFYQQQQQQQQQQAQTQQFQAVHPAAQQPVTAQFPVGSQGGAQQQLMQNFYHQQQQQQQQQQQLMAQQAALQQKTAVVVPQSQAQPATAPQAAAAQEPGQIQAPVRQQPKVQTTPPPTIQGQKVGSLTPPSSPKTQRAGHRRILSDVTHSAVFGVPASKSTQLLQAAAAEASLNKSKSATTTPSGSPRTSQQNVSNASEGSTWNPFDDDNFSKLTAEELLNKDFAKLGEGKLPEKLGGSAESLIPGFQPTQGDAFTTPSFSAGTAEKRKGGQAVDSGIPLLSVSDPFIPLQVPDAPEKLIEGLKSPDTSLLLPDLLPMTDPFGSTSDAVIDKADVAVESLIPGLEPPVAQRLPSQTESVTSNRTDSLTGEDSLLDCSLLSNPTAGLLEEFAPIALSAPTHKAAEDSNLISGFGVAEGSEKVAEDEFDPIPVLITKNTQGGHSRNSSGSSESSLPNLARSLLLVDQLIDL
Chain of UniProt P31938 (P31938 whole entry): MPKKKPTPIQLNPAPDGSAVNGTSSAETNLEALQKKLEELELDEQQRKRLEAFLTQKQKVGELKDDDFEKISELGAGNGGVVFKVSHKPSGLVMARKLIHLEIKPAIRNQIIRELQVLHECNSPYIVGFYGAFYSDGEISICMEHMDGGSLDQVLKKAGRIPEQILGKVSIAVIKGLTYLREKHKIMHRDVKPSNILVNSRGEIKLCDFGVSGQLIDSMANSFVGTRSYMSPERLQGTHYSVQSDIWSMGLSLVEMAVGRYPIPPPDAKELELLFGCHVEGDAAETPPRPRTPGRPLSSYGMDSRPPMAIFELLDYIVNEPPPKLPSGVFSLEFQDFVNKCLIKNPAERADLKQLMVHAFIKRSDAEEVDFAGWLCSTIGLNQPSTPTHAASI
Chain of UniProt Q8BRK8 (Q8BRK8 whole entry): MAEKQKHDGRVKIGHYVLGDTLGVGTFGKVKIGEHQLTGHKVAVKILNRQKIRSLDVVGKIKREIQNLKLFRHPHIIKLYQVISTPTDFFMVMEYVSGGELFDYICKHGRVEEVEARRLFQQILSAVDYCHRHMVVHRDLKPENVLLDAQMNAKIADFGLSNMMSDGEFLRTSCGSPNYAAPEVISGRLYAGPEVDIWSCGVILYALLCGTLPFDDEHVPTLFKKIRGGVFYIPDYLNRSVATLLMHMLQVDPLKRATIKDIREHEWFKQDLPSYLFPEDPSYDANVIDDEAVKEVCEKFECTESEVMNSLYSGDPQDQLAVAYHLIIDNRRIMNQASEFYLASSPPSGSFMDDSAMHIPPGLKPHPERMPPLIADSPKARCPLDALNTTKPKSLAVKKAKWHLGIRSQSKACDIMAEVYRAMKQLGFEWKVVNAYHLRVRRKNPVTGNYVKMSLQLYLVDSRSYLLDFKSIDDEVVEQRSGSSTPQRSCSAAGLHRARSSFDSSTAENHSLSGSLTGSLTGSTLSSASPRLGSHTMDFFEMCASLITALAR
Chain of UniProt Q8BTW9 (Q8BTW9 whole entry): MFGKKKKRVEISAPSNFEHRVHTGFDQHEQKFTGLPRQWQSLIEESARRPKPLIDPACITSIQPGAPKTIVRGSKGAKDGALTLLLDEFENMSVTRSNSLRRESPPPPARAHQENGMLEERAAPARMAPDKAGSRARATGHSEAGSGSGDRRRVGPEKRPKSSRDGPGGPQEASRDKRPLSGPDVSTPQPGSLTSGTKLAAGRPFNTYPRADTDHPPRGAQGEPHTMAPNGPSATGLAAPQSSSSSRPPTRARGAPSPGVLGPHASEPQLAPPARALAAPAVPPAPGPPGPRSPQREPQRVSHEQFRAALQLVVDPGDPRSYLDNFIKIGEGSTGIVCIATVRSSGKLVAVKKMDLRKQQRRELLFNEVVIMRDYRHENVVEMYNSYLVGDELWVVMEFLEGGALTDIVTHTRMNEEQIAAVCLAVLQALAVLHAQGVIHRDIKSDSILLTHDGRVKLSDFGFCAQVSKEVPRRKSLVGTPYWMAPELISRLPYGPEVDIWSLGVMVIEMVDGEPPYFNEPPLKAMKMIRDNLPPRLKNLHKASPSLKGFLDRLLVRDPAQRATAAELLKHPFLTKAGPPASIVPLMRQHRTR
Chain of UniProt P41241 (P41241 whole entry): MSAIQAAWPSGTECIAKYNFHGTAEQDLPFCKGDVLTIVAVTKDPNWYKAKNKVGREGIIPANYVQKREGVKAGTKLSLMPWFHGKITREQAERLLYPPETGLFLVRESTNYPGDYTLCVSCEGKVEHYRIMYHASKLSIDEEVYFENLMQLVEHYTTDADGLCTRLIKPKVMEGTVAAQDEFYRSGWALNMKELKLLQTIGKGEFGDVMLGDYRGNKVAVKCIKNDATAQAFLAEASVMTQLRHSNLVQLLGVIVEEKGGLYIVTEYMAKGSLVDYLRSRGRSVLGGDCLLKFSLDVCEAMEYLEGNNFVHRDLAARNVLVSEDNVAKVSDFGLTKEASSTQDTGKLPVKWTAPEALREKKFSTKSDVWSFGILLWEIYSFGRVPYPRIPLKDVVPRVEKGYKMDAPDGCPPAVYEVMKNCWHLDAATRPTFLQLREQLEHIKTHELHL
Chain of UniProt O54950 (O54950 whole entry): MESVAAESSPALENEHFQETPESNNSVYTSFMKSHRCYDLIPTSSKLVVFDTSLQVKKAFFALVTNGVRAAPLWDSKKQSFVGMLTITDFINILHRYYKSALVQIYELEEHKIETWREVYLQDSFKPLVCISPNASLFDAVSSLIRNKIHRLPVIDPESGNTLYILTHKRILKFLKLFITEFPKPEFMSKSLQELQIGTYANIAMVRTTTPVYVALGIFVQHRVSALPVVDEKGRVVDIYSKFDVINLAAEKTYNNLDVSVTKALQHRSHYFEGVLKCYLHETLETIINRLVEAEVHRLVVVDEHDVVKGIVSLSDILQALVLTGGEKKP

**Q.** Nc1ncnc2c1ncn2[C@@H]1O[C@H](COP(=O)(O)OP(=O)(O)OP(=O)(O)O)[C@@H](O)[C@H]1O [adenosine 5'-triphosphate] was tested. Which log2 fold change (UniProt P0AEX5) did it give?
**A.** 0.659

**Q.** For CN[C@@H]1C[C@H]2O[C@@](C)([C@@H]1OC)n1c3ccccc3c3c4c(c5c6ccccc6n2c5c31)C(=O)NC4 [staurosporine], which “log2 fold change of pooled soluble protein” value (UniProt O54950) is on record?
**A.** 0.645

**Q.** What about the “log2 fold change of pooled soluble protein” value (UniProt P31938) of the same compound?
**A.** 2.14

**Q.** And the “log2 fold change of pooled soluble protein” value (UniProt P41241)?
**A.** 1.02

**Q.** And the “log2 fold change of pooled soluble protein” value (UniProt Q3UHJ0)?
**A.** 1.91

**Q.** What about the “log2 fold change of pooled soluble protein” value (UniProt Q5F2E8) of the same compound?
**A.** 1.2

**Q.** What about the “log2 fold change of pooled soluble protein” value (UniProt Q63932) of the same compound?
**A.** 2.18

**Q.** And the “log2 fold change of pooled soluble protein” value (UniProt Q64464)?
**A.** 0.447

**Q.** And the “log2 fold change of pooled soluble protein” value (UniProt Q6PIU9)?
**A.** 0.619

**Q.** And the “log2 fold change of pooled soluble protein” value (UniProt Q8BRK8)?
**A.** 0.661

**Q.** And the “log2 fold change of pooled soluble protein” value (UniProt Q8BTW9)?
**A.** 1.36

**Q.** And the “log2 fold change of pooled soluble protein” value (UniProt Q8BYY4)?
**A.** 0.552

**Q.** What about the “log2 fold change of pooled soluble protein” value (UniProt Q9EQ20) of the same compound?
**A.** 0.615

**Q.** What about the “log2 fold change of pooled soluble protein” value (UniProt Q9JI10) of the same compound?
**A.** 1.77

**Q.** What about the “log2 fold change of pooled soluble protein” value (UniProt Q9R092) of the same compound?
**A.** 0.855

**Q.** And the “log2 fold change of pooled soluble protein” value (UniProt Q9R257)?
**A.** 0.471
